Results on five compounds are retold here after PubChem BioAssay.

Calls of active or inactive are those of the source. Unless noted, the rule behind the calls is not given here.

Experiment [1] is described as follows: compounds binding Alexa647 anti-His antibody – biochemical, small-molecule microarray, 635 nm fluorescence, artefact control for SMM control protein annotation, primary screen (AID 1128).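 Note: score merges feature fluorescence with signal-to-noise for each printed compound spot.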 The note with it: higher = more signal.
Experiment [2] deals with Human papillomavirus type 1a E7 protein (residues 1-88). Kind of experiment: HPV1a E7 small-molecule binders, primary screen, biochemical, small-molecule microarray, residues 1-88, 635 nm (AID 1129). To be noted: small-molecule microarray binding, fluorescence 635 nm; higher = more signal.
Experiment [3] concerns the target Focal adhesion kinase 1 (Homo sapiens) (UniProt Q05397). Kind of experiment: PTK2 protein binding on printed compound slides – biochemical, small-molecule microarray, 635/667 nm fluorescence, BSA, DTT, primary screen (AID 1130).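 Note: composite of spot emission at 667 nm and signal to noise over triplicate slides.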 To be noted: 635 nm fluorescence, higher = more signal.
The subject of experiment [4] is Fibrinogen (Alexa647-labelled). The experiment is described as follows: Alexa647-fibrinogen binding to printed small molecules – biochemical, small-molecule microarray, 635/667 nm fluorescence, artefact control for SMM control-protein annotation, profiling panel (AID 1131).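 Note: z-score merges 667 nm fluorescence with per-spot signal-to-noise over triplicate slides.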 To be noted: fibrinogen-A647 binding fluorescence, higher = more signal.
In experiment [5] the target is Follistatin (Homo sapiens) (UniProt P19883). Kind of experiment: FST protein binding to printed compounds – biochemical, small-molecule microarray, 635/667 nm fluorescence, primary screen (AID 1132). To be noted: 635 nm fluorescence, higher = more signal.
The target in experiment [6] is Fibroblast growth factor 2 (Homo sapiens) (UniProt P09038). The experiment is described as follows: basic fibroblast growth factor binding to printed compounds – biochemical, small-molecule microarray, 635/667 nm fluorescence, primary screen (AID 1133). The note with it: FGF2, fluorescence 635/667, higher = more signal.
A short description of experiment [7]: JC-1 mitochondrial potential readout, lung cancer cells – cell-based, A549, JC-1 fluorescence, basal, 24 h, 100 nL, profiling panel (AID 1138).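 Note: A549 lung adenocarcinoma cells under basal conditions with no added stimulus; test concentration not given here.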 The note with it: higher = more signal.
A further experiment deals with Lefty1. Kind of experiment: Lefty1 protein binding to printed compounds – biochemical, small-molecule microarray, 635/667 nm fluorescence, primary screen (AID 1139). The note with it: fluorescence 635/667, higher = more signal.
Experiment [8] relates to wheat germ agglutinin (Triticum aestivum), Alexa647-labelled. Kind of experiment: Alexa647-WGA lectin binding to printed small molecules – biochemical, small-molecule microarray, 635/667 nm fluorescence, artefact control for SMM control-protein annotation, profiling panel (AID 1140).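 Note: score merges 667 nm feature emission with signal to noise over triplicate slides.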 To be noted: WGA-A647 binding, 635 nm fluorescence, higher = more signal.
In experiment [9] the target is Luciferin 4-monooxygenase (Photinus pyralis) (UniProt P08659). Kind of experiment: inhibition of purified Photinus pyralis luciferase – biochemical, luminescence, purified enzyme, 2006 set, primary screen (AID 1141).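 Note: cell-free assay with purified firefly luciferase at 100 ng per well in PBS; test concentration not given here.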 The note with it: purified firefly luciferase, SteadyGlo luminescence, 30 min; higher = more signal, called active from +8 up or from −8 down.
Experiment [10] has as its system Wnt5a (protein binding on small-molecule microarray). Kind of experiment: small molecules binding Wnt5a protein – biophysical, small-molecule microarray, 635/667 nm fluorescence, primary screen (AID 1142).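 Note: fluorescence read at 667 nm with signal to noise per printed feature.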 To be noted: 635 nm fluorescence, higher = more signal.
Experiment [11] in a line: ATP-based viability of Huh7 replicon cells – cell-based, CellTiter-Glo luminescence, basal, 48 h, cytotoxicity control for HCV replication inhibitor project, primary screen (AID 1143).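 Note: Huh7 hepatoma cells carrying a hepatitis C replication reporter with no stimulus; test concentration not given here.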 The note with it: higher = more signal, called active from +8 up or from −8 down.
Experiment [12] in a line: Pseudomonas biofilm growth suppression – PAO1 strain, BacTiter-Glo luminescence, LB-PBS, primary screen (AID 1144). The note with it: P. aeruginosa PAO1 biofilm, 12 h, higher = more signal.
Experiment [13] is described as follows: basal CRE-LacZ reporter activity in PC12 – cell-based, unstimulated, primary screen (AID 1145). The note with it: no forskolin, luminescence, 4.5 h, higher = more signal, called active from +8 up or from −8 down.
A short description of experiment [14]: forskolin-driven CRE-LacZ activity in PC12 – cell-based, CRE-LacZ reporter, forskolin-stimulated, primary screen (AID 1146).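 Note: PC12 cells with 6xCRE LacZ reporter stimulated by forskolin 10 µM; beta-galactosidase reporter signal reflecting CREB driven transcription.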 To be noted: luminescence, 4.5 h, higher = more signal, called active from +8 up or from −8 down.
The target in experiment [15] is Streptavidin (Streptomyces avidinii) (UniProt P22629). Kind of experiment: compounds binding control protein streptavidin – biophysical, small-molecule microarray, 635/667 nm fluorescence, artefact control for SMM compound annotation, primary screen (AID 1147).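 Note: signal reflects streptavidin binding to arrayed compounds as a control protein.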 The note with it: higher = more signal.
Experiment [16] can be described thus: probe aInhba binding on compound microarray – biochemical, small-molecule microarray, 635/667 nm fluorescence, primary screen (AID 1148).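 Note: score merges 667nm spot fluorescence with signal-to-noise for antibody binding to printed compounds.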 The note with it: higher = more signal.
Experiment [17] has as its target Torsin-1A (Homo sapiens) (UniProt O14656). Kind of experiment: TOR1A wild-type binding on microarray – cell lysate, small-molecule microarray, lysate, 635/667 nm, primary screen (AID 1149). The note with it: COS7 hTOR1A-WT lysate, 635 nm fluorescence, higher = more signal.
For experiment [18] the target is unchanged. The experiment is described as follows: torsin A mutant lysate binding on microarrays – cell lysate, small-molecule microarray, COS7 lysate, 635/667 nm fluorescence, primary screen (AID 1150).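 Note: score pools 667 nm emission and signal to noise measuring lysate protein binding.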 To be noted: COS7 hTOR1A mutant lysate, 635 nm fluorescence, higher = more signal.
The test system of experiment [19] is Sonic hedgehog protein (Shh). Kind of experiment: Sonic hedgehog microarray binding compounds – biochemical, small-molecule microarray, 635/667 nm fluorescence, primary screen (AID 1151).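 Note: Shh protein binding to compounds spotted on small-molecule microarray slides; score combines spot fluorescence intensity with signal-to-noise across triplicate slides.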 The note with it: 635 nm fluorescence, higher = more signal.

Chain of Follistatin (Homo sapiens) (P19883 whole entry, looked up): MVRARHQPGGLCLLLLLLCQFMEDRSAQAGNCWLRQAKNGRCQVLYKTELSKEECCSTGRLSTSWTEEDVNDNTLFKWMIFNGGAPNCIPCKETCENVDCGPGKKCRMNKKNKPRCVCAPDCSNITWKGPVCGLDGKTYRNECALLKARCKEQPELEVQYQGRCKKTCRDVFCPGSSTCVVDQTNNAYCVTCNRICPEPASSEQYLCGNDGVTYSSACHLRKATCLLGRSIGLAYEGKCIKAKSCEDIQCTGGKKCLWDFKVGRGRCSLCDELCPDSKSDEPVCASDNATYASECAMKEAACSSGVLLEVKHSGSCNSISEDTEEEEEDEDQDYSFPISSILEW
Chain of Focal adhesion kinase 1 (Homo sapiens) (Q05397 whole entry, looked up): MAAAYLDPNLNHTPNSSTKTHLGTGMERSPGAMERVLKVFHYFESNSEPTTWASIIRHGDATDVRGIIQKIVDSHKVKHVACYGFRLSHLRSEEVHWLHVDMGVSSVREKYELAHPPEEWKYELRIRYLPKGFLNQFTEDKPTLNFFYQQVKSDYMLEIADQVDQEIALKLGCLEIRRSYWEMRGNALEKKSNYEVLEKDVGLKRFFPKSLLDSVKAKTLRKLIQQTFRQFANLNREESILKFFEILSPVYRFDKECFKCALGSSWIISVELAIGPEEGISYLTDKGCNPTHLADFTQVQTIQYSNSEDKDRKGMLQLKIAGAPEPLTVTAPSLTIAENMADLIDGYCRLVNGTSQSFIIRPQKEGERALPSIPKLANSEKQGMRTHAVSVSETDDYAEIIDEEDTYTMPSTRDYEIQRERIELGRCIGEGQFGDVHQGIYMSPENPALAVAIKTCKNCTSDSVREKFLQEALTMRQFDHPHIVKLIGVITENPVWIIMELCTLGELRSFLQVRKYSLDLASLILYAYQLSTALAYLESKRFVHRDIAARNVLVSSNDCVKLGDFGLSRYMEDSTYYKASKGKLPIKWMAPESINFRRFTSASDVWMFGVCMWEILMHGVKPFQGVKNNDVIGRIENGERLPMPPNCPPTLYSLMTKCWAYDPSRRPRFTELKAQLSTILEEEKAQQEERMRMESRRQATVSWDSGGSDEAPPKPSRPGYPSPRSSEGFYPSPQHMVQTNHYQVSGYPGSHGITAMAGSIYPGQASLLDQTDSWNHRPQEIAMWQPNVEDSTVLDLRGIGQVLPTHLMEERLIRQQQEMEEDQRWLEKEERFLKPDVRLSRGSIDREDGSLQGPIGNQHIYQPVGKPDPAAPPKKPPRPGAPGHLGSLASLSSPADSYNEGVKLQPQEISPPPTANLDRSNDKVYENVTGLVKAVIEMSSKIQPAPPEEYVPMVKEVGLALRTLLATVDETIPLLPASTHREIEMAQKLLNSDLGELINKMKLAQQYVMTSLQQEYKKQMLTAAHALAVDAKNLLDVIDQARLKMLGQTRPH
Chain of Fibroblast growth factor 2 (Homo sapiens) (P09038 whole entry, looked up): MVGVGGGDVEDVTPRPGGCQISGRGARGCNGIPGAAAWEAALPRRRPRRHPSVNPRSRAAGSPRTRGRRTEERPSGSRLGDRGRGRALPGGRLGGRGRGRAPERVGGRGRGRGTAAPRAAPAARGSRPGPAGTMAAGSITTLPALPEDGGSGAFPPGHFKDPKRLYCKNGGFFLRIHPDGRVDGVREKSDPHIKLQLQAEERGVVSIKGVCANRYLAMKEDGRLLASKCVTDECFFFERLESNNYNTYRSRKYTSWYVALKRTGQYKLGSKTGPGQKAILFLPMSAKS
Chain of Luciferin 4-monooxygenase (Photinus pyralis) (P08659 whole entry, looked up): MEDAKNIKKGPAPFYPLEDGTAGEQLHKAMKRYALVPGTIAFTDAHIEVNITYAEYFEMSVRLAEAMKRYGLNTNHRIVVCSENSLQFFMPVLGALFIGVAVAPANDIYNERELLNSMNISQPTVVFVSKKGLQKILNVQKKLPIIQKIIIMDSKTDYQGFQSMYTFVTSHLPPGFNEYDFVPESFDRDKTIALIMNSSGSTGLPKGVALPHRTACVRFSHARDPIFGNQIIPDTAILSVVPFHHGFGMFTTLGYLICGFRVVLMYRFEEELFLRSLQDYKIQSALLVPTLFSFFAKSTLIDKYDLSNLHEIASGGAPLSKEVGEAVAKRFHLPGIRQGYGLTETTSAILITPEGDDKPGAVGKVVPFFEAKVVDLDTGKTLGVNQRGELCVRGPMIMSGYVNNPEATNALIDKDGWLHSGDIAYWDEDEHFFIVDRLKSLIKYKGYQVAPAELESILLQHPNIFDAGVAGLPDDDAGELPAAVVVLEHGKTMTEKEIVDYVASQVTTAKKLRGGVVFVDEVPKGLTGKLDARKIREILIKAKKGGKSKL
Chain of Streptavidin (Streptomyces avidinii) (P22629 whole entry, looked up): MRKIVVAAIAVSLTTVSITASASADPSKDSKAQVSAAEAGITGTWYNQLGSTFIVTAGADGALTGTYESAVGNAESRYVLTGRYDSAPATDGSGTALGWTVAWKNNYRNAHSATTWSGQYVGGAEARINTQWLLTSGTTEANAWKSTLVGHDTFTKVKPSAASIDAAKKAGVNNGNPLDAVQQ
Chain of Torsin-1A (Homo sapiens) (O14656 whole entry, looked up): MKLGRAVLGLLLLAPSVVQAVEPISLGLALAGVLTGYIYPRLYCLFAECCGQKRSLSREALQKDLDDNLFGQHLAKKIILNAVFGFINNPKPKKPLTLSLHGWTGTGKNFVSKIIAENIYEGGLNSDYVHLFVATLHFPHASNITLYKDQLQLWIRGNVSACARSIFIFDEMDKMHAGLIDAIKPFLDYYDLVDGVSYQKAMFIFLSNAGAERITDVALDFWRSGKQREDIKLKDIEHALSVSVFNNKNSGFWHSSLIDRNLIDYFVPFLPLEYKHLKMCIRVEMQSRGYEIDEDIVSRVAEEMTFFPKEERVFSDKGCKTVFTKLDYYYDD

With `[N-]=[N+]=NCc1ccccc1C[C@@]1(C(=O)NCC(O)CO)N=C(c2ccc(OCCCO)cc2)O[C@@H]1c1ccccc1N=[N+]=[N-]` (stereo not given in full), the composite z-score came to 2.41 in [1]; 1.22 in experiment [2]; 1.22 in [3]; 0.962 in experiment [4]; 1.38 in experiment [5]; 1.58 in experiment [6]. The composite z-score was -0.709 with Lefty1; 1.15 in experiment [8]; 0.63 in experiment [10]; 1.89 in [15]; 0.475 in experiment [16]; 0.73 with Torsin-1A (Homo sapiens) [17]. The composite z-score in the experiment with Torsin-1A (Homo sapiens) [18] is 1.07; in experiment [19], -0.762. Moreover, the z-score in experiment [7] was -0.043; in experiment [9] it was -3.13 (inactive); in experiment [11], -3.67 (inactive); in [12] it was -0.68 (inactive); in experiment [13], 0.209 (inactive); in experiment [14] it was -1.57 (inactive).
Turning to `CCOC(=O)C[C@H]1[C@H](OC(=O)Cc2ccc3c(c2)OCO3)[C@@H](NC(=O)c2ccc(-c3ccccc3)cc2)c2cc(OCCCO)ccc2N1C(=O)c1ccc2ccccc2n1`, the composite z-score is 0.0542 in experiment [1]; 0.242 in experiment [2]; 0.179 in [3]; 0.368 in experiment [4]; 0.46 in [5]; -0.0919 in [6]. For the same compound, the composite z-score is 0.278 in the experiment with Lefty1; 0.132 in [8]; 0.317 in [10]; 1.41 in [15]; -0.231 in [16]; -0.184 in the experiment with Torsin-1A (Homo sapiens) [17]. Moreover, the composite z-score in the experiment with Torsin-1A (Homo sapiens) [18] was found to be 0.438; in experiment [19], 0.0508. Besides, the z-score was -0.728 in [7]; 0.74 (inactive) in experiment [9]; -4.97 (inactive) in [11]; -0.157 (inactive) in experiment [12]; 4.93 (inactive) in experiment [13]; -0.87 (inactive) in experiment [14].
For `O=C1C2C=CC(C(O)C(c3ccccc3)c3ccccc3)N(n3cnnc3)C2C(=O)N1Cc1ccccc1` (stereo not given), the composite z-score in experiment [1] amounted to 0.305; in experiment [2], 1.21; in experiment [3] it was 0.638; in experiment [4], 0.977; in [5], 0.552; in experiment [6] it was 1.54. Besides, the composite z-score with Lefty1 worked out at 0.0063; in experiment [8], 0.131; in experiment [10] it was 0.159; in experiment [15], 1.12; in experiment [16] it was 0.057; with Torsin-1A (Homo sapiens) [17] it was 0.0613. In addition, the composite z-score with Torsin-1A (Homo sapiens) [18] is 0.142; in experiment [19] it was -0.0479. Further, the z-score is -0.806 in [7]; 1.01 (inactive) in [9]; -0.0706 (inactive) in [11]; 0.738 (inactive) in experiment [12]; 0.182 (inactive) in experiment [13]; 0.202 (inactive) in experiment [14].
Regarding `CC[C@@H]1C=C(C(=O)O)[C@H](c2ccco2)N1S(=O)(=O)c1ccc(C)cc1`, the composite z-score is 0.2 in [1]; -0.522 in experiment [2]; 1.32 in experiment [3]; -1.13 in [4]; 1 in [5]; -0.152 in [6]. The composite z-score was -0.165 in the experiment on Lefty1; 0.839 in experiment [8]; -0.291 in experiment [10]; 0.402 in experiment [15]; 0.0228 in experiment [16]; -0.282 with Torsin-1A (Homo sapiens) [17]. Further, the composite z-score turned out to be 0.222 with Torsin-1A (Homo sapiens) [18] and 0.374 in [19]. Also, the z-score in [7] is -1.09; in experiment [9] it was 1.09 (inactive); in experiment [11], 0.433 (inactive); in experiment [12], -0.187 (inactive); in experiment [13], -0.518 (inactive); in experiment [14], 1.1 (inactive).
For `C=CC[C@@]1(C(N)=O)N=C(c2ccc(OCCCO)cc2)O[C@@H]1c1ccccc1CN=[N+]=[N-]`, the composite z-score in [1] is 2.78; in [2], 1.17; in [3], -0.111; in experiment [4], 0.968; in experiment [5], 1.08; in experiment [6], 0.107. The composite z-score was -0.344 with Lefty1; 1.52 in experiment [8]; 0.186 in experiment [10]; 0.456 in experiment [15]; 0.233 in experiment [16]; 0.183 with Torsin-1A (Homo sapiens) [17]. Further, the composite z-score in the experiment with Torsin-1A (Homo sapiens) [18] is 0.0254; in experiment [19] it was -0.776. For the same compound, the z-score was -0.95 in experiment [7]; -1.35 (inactive) in experiment [9]; -3.34 (inactive) in experiment [11]; -0.58 (inactive) in experiment [12]; 1.8 (inactive) in experiment [13]; -1.35 (inactive) in experiment [14].
